Source: ChEMBL document CHEMBL1157539, “Thousands of chemical starting points for antimalarial lead identification” (Nature, 2010)

How the values were obtained:
Assay type in all cases: functional
[1] = tested on: Plasmodium falciparum; experiment: GSK_TCMDC: Inhibition of Plasmodium falciparum 3D7 in whole red blood cells, using parasite LDH activity as an index of growth. Test compounds present at 2uM
[2] = tested on: Plasmodium falciparum; experiment: GSK_TCMDC: Inhibition of Plasmodium falciparum Dd2 in whole red blood cells, using parasite LDH activity as an index of growth. Test compounds present at 2uM
[3] = tested on: HepG2; experiment: GSK_TCMDC: Percent inhibition of human HepG2 cell line. Test compounds present at 10uM.

| SMILES | Inhibition [1] [%] | Inhibition [2] [%] | Inhibition [3] [%] |
| --- | --- | --- | --- |
| O=C(NC1CC1)c1ccc(Nc2nccc(-c3c(-c4cccc(NC(=O)c5c(F)cccc5F)c4)nn4ccccc34)n2)cc1 | 94 | 96 | 84 |
| Oc1ccc(OCc2ccccn2)cc1 | 98 | 0 | 5 |
| Cc1[nH]c(C)c(-c2ccc(-c3ccccc3F)nc2)c(=O)c1Cl | 97 | 97 | 7 |
| Oc1ccc2[nH]c(-c3ccc(OC(F)(F)F)cc3)nc2c1CNC1CCCC1 | 99 | 97 | 32 |
| COc1cc2c(cc1OCCN1CCC(N3CCCC3)CC1)N(C(=O)/C=C/c1ccccc1Cl)CC2.Cl | 100 | 68 | 38 |
| Br.c1ccc(-c2nc(Nc3ccncc3)sc2-c2ccccc2)cc1 | 97 | 18 | 0 |
| COc1cccc(CNc2ncc(-c3ccsc3)c(-c3nccs3)n2)c1 | 89 | 82 | 9 |
| Cc1cc(N[C@@H](CC(C)C)C(=O)Nc2ccccc2)nc(NCCc2ccc(F)cc2)n1.O=C(O)C(F)(F)F | 100 | 94 | 8 |
| Cl.Nc1ccnc2ccc(NC(=O)CCCCCc3ccccc3)cc12 | 96 | 30 | 47 |
| Cc1cccc2nc(-c3ccc(-c4ccc(NC(=O)Nc5ccc(F)c(F)c5F)cc4)cc3)[nH]c12 | 100 | 97 | 51 |
| O=C(NC1CCN(CCN2CCC(c3c[nH]c4ccccc34)CC2)CC1)c1ccc(-c2ccc(C(F)(F)F)cc2)cc1 | 99 | 100 | 100 |
